Active and inactive are the calls of the source. Calls follow the shape of the dose curve; as a rule, active = well fitted inhibition curve with a large enough effect; inconclusive = small, poorly fitted or top-dose-only effect; inactive = flat fitted curve, though single readings scatter.
system: Nanoluciferase (engineered Oplophorus gracilirostris luciferase); assay: Primary Nanoluciferase (NLuc) qHTS assay for identification of artifact compounds. (AID 1845222); conditions: NLuc-conditioned medium, Nano-Glo luminescence, 5 min; series mostly up to 54.1 µM
Excerpt: PI: Alexander Tropsha Ph.D.
UNC Eshelman School of Pharmacy
University of North Carolina, Chapel Hill, North Carolina
Hits from high-throughput screening (HTS) of chemical libraries are often false positives due to their interference with the assay detection technology. In response to this problem, we generated the largest publicly available library of chemical liabilities and developed a free webtool to predict HTS artifacts, both of which are described herein. More specifically, we generated, curated, and integrated HTS datasets for thiol reactivity, redox activity, and luciferase (firefly and nano) activity. Using these curated datasets, we developed and validated several Quantitative Structure-Interference Relationship (QSIR) models to predict nuisance behavior. […] These models were employed for virtual profiling of the National Center for Advancing Translational Science's (NCATS) in-house library, and 256 compounds for each assay were selected for the experimental validation of nuisance behavior. The BA for these external predictions ranged from 58 to 78% for compounds within the applicability domains of the models. […] The models developed in this study, along with aggregation models previously developed by our group (SCAM Detective) were implemented in "Liability Predictor," an online tool which may be used as part of chemical library design or for triaging HTS hits. Both the models and the curated datasets are publicly available at https://liability.mml.unc.edu/.
SEQUENCE No. (e.g., 1, 2, 3, etc.); […] (e.g., Cells, Incubation, Reagent, etc.); VALUE; DESCRIPTION.
1; Reagent; 2 uL; Nanoluciferase media.
2; Compounds and control; 16 nL; Kalypsis pin tool (Wako USA) equipped with a 1536-well pin head.
4; Reagent; 2 uL; Luciferase enzyme.
6; Detection; Luminescence, ViewLux microplate reader.
NOTES (numbers refer to Sequence numbers above)
1. Medium was collected from the culture flasks of NLuc-expressing S16 cells (80% confluent) prior to cell plating, filtered through a 0.22um filter, and frozen at -20C prior to use. Media was diluted (1:55) and 2 uL was dispensed into all wells of a 1536-well assay plate (solid-bottom white plate; Greiner Bio One, Monroe, NC).
2. A Wako Pin-tool (Wako Automation, Richmond, VA) was used to transfer 16 nL of compounds (consisting of 7-plates in qHTS format, final concentration range 18.3 nM to 114 uM) or control Cilnidipine (final concentration range 623 nM to 80 uM).
3. 15 min. incubation at room temperature protected from light.
4. 2 uL of NLuc substrate (1:100 in Nano-Glo luciferase buffer; Nano-Glo luminescence assay, Promega, Madison, WI) was dispensed for a final assay volume of 4 uL.
5. Plates were centrifuged (121xg, 15 seconds) and incubated for 5 minutes.
6. Samples were read for luminescence on a ViewLux CCD imager (PerkinElmer). Data were normalized to no-enzyme (0% activity) and no-inhibitor (DMSO; 100%) controls and the resulting percent inhibition data were fitted to a 4-parameter Hill equation using NCATS in-house software.

Row | SMILES | outcome
1 | CN1CCc2c(c3ccccc3n2Cc2ccc(C(=O)NO)cc2)C1 | inactive
2 | CC(O)(C#Cc1ccc2c(c1)N(c1nc(N)ncc1Cl)CC2)c1nccs1 (stereo not given) | inactive
3 | Cc1ccccc1C(=O)Nc1ccc(C(=O)N2CCCC(O)c3cc(Cl)ccc32)c(C)c1 (stereo not given) | inactive
4 | CC(C)C[C@H](NC(=O)[C@@H](NC(=O)c1cccc(-c2ccccc2)n1)[C@@H](C)O)B(O)O | inactive
5 | CCN(CC)Cc1ccc2cc(COC(=O)Nc3ccc(C(=O)NO)cc3)ccc2c1 | inactive
6 | Cn1cnc2c(F)c(Nc3ccc(Br)cc3F)c(C(=O)NOCCO)cc21 | inactive
7 | O=C(Nc1ccc(Oc2ccnc3[nH]ccc23)c(F)c1)c1cccn(-c2ccc(F)cc2)c1=O | inactive
8 | c1ccc2c(Oc3nc(Nc4ccc(N5CCOCC5)cc4)c4ncn(C5CCCCC5)c4n3)cccc2c1 | inactive
9 | CC(C)n1cnc2c(NCCc3ccc(O)cc3)nc(-c3csc4ccccc34)nc21 | inactive
10 | CS(=O)(=O)N1CCc2c(-c3cnc(N)nc3)nc(N3CCOCC3)nc21 | inactive
11 | CCCCOc1ccc(C(=O)Nc2ccc(F)cc2F)cc1 | inactive
12 | C[C@H](O)[C@@H]1C(=O)N2C(C(=O)O)=C(S[C@@H]3CN[C@H](CNS(N)(=O)=O)C3)[C@@H](C)[C@@H]12 | inactive
13 | Nc1ccc(C(=O)Nc2cccc(-c3nc(N4CCOCC4)c4oc5ncccc5c4n3)c2)cn1 | inactive
14 | Cn1cc(-c2ccc3ncc(Cc4ccc5ncccc5c4)n3n2)cn1 | inactive
15 | c1cncc(CN2CCC(n3ncc4c(N5CCOCC5)nc(-c5ccc6[nH]ccc6c5)nc43)CC2)c1 | inactive
16 | Cc1ncc(-c2ccnc(Nc3ccc(S(C)(=O)=O)cc3)n2)n1C(C)C | inactive
17 | CCOC(=O)[C@@H](N)Cc1ccc(-c2cc(O[C@H](c3ccc(Cl)cc3-n3ccc(C)n3)C(F)(F)F)nc(N)n2)cc1 | inactive
18 | FC(F)(F)c1ccc(Nc2nc3ccc(Oc4ccnc(-c5ncc(C(F)(F)F)[nH]5)c4)cc3[nH]2)cc1 | inactive
19 | N[C@H]1CN(c2c(F)cc3c(=O)c(C(=O)O)cn(C4C[C@@H]4F)c3c2Cl)CC12CC2 (stereo not given in full) | inactive
20 | Cc1coc2c1C(=O)C(=O)c1c-2ccc2c(C)cccc12 | inactive

Row | SMILES | outcome
21 | N#Cc1c(C2CCNCC2)cc(-c2c(O)cccc2OCC2CC2)nc1N | inactive
22 | CCc1nc(-c2cccc(C)c2)c(-c2ccnc(NC(=O)c3ccccc3)c2)s1 | inactive
23 | Nc1ccn(C2CO[C@H](CO)O2)c(=O)n1 (stereo not given in full) | inactive
24 | CC(C)c1cc(C(C)C)c(CC(=O)NS(=O)(=O)Oc2c(C(C)C)cccc2C(C)C)c(C(C)C)c1 | inactive
25 | O=C(O)c1ccc(Nc2ncc3c(n2)-c2ccc(Cl)cc2C(c2c(F)cccc2F)=NC3)cc1 | inactive
26 | OCCNC1CCCc2c1[nH]c1ccc(-c3ccccc3)cc21 (stereo not given) | inactive
27 | Cc1cnc(Nc2ccc(CN3CCOCC3)cc2)nc1Nc1cccc(S(=O)(=O)NC(C)(C)C)c1 | inactive
28 | CCOc1cc2c(c(F)c1OCC)C(=N)N(CC(=O)c1cc(N3CCOCC3)c(OC)c(C(C)(C)C)c1)C2 | inactive
29 | C[N+]1(C)[C@@H]2C[C@@H](OC(=O)C(O)(c3cccs3)c3cccs3)C[C@H]1[C@@H]1O[C@@H]12 | inactive
30 | CC(C)(N)c1ccc(-c2nc3ccccc3nc2-c2ccccc2)cc1 | inactive
31 | FC(F)c1nc2ccccc2n1-c1nc(N2CCOCC2)nc(N2CCOCC2)n1 | inactive
32 | C[C@H]1[C@@H](OC(=O)CCC(=O)O)O[C@@H]2O[C@@]3(C)CC[C@@H]4[C@H](C)CC[C@@H]1[C@@]24OO3 | inactive
33 | C[C@@H](Cc1cc2c(c(C(N)=O)c1)N(CCCO)CC2)NCCOc1ccccc1OCC(F)(F)F | inactive
34 | Oc1ccc([C@@H]2Oc3ccc(O)cc3[C@@H]3CCC[C@@H]32)cc1 | inactive
35 | COc1ccc(S(=O)(=O)Nc2cccnc2Nc2ccc(O)cc2)cc1 | inactive
36 | CCC[C@H]1C[C@H](C(=O)N[C@@H]([C@@H]2O[C@@H](SC)[C@@H](O)[C@@H](O)[C@@H]2O)[C@H](C)Cl)N(C)C1 | inactive
37 | CCc1ccc(C(=O)Nc2cc(CN3CCN(C)CC3)cc(C(F)(F)F)c2)cc1C#Cc1cnc2ccnn2c1 | inactive
38 | O=C(Nc1cc2cc[nH]c2cn1)c1ccccc1 | inactive
39 | Oc1cc(-c2nc(-c3ccccc3)[nH]c2-c2ccncc2)ccc1Cl | inactive
40 | c1cc(N[C@@H]2CCNC2)nc(-c2cnc3ccc(-c4cn[nH]c4)cn23)c1 | inactive

Source: PubChem BioAssay (NCATS)
